Measurements taken from ChEMBL document CHEMBL1157539, “Thousands of chemical starting points for antimalarial lead identification” (Nature, 2010).

Each compound was assayed on HepG2 (assay: GSK_TCMDC: Percent inhibition of human HepG2 cell line. Test compounds present at 10uM.).
Assay type: functional
In the case of `O=C(/C=C/c1ccc(Cl)c(Cl)c1)NCCCCCN1CCC(NC(=S)Nc2cccc(Cl)c2)CC1`, the Inhibition is reported as 24%.
`CS(=O)(=O)c1ccc(CCNCc2ccc(-c3ccc(CN(C(=O)C4CC(=O)c5ccccc54)C4Cc5ccccc5C4)cc3)nc2)cc1.O=C(O)C(F)(F)F` (stereo not given) was tested, and the Inhibition was 5%.
Work on `CC1(C)N=C(N)N=C(N)N1CCc1ccccc1.Cl` yielded an Inhibition of 50%.
For `COc1ccc2[nH]ccc(=NN=Cc3ccccc3F)c2c1`, the Inhibition was 23%.
`Cc1cc(-c2cnc(N)c(-c3ccc(N4CCN(C)CC4)cc3)c2)cc(C)c1O` gave an Inhibition of 3%.
`Nc1nc(N)c2c(Oc3cccc4ccccc34)cccc2n1` showed an Inhibition of 42%.
In the case of `COc1ccccc1N1CCN(Cc2c(NC(C)=O)sc(C)c2C)CC1`, the Inhibition is reported as 9%.
In the case of `CSc1ccc(CN2CCC(NC(=O)c3ccc(-c4cccc(C(F)(F)F)c4)s3)CC2)cc1.O=C(O)C(F)(F)F`, the Inhibition is reported as 68%.
Work on `COc1cccc(NC(=O)[C@H](C)n2c(=O)[nH]c3ccccc3c2=O)c1` yielded an Inhibition of 8%.
For `COc1cc2c(cc1CCNCCCCNCCc1cc3c(cc1OC)CCCC3)CCCC2.CS(=O)(=O)O`, the Inhibition was 100%.
`CS(=O)(=O)c1ccc(CNCc2ccc(-c3cccc(-c4nc5cc(F)ccc5[nH]4)c3)cc2)cc1.O=C(O)C(F)(F)F` gave an Inhibition of 33%.
With `CCC(C)CN1CCCN(c2ccc(NC(=O)c3cccs3)cc2)CC1.O=C(O)C(F)(F)F` (stereo not given) the Inhibition was 4%.
Compound `CC(=O)O.CC(C)c1ccc(C2CCN(CCCCNC(=O)c3ccc(NC(=O)c4ccc(C(F)(F)F)cc4)cc3)CC2)c(O)c1` has an Inhibition of 47%.
For `CN1CCC(NCc2ccc(-c3ccc(S(=O)(=O)NCc4ccccc4)cc3)cc2)CC1.O=C(O)C(F)(F)F`, the Inhibition was 40%.
`CCNC(C)(C)CN(Cc1ccc(-c2ccc(C(F)(F)F)cc2)cc1)C(=O)Cn1c(SCc2ccc(F)cc2)nc(=O)c2c1CCC2.O=C(O)C(O)C(O)C(=O)O` was tested, and the Inhibition was 99%.
`O=C(Cc1c[nH]cn1)Nc1ccc(-c2ccc(-c3nc4cc(C(F)(F)F)ccc4[nH]3)s2)cc1` showed an Inhibition of 48%.
With `COc1cc(NC(=O)c2sc(-c3ccc(Cl)cc3)cc2NC(=O)c2cccc(N(C)C)c2)ccc1OCCN1CCCC1` the Inhibition was 49%.
With `Cc1nc2ccccn2c1C1(O)C(=O)Nc2c(Cl)cc(Cl)cc21` (stereo not given) the Inhibition was 0%.
`O=C(Nc1cccc(C(F)(F)F)c1)c1cccc(S(=O)(=O)NC2CCN(CC3CCCCC3)C2)c1.O=C(O)C(F)(F)F` (stereo not given) gave an Inhibition of 37%.
Compound `COc1ccc(C(=O)C2CCN(CCCCNC(=O)c3ccc(NC(=O)c4cc(Cl)cc(Cl)c4)cc3)CC2)cc1` has an Inhibition of 35%.
With `CS(=O)(=O)c1ccc(CCNCc2ccc(-c3ccc(CN(C(=O)c4cccc(C#N)c4)C4CCN(Cc5ccccc5)CC4)cc3)nc2)cc1.O=C(O)C(F)(F)F` the Inhibition was 20%.
For `COc1ccc(-c2nc(NC(=O)Cc3cccc(OC)c3)sc2C)cc1`, the Inhibition was 1%.
With `Cc1cc(N[C@@H](CC(C)C)C(=O)NCCOc2ccccc2)nc(NCCOc2ccccc2)n1.O=C(O)C(F)(F)F` the Inhibition was 0%.
Compound `COc1ccc(NC(=O)CCNc2cc(C)nc(NCCc3ccccc3)n2)cc1.O=C(O)C(F)(F)F` has an Inhibition of 3%.
`CC(C)(C)c1ccc(C(=O)Nc2ccc3nc4c(c(N)c3c2)CCCC4)cc1.Cl` showed an Inhibition of 21%.
`Cc1cnc(NCC2CCCCC2)nc1N[C@@H](CC(C)C)C(=O)Nc1ccccc1.O=C(O)C(F)(F)F` gave an Inhibition of 12%.
Compound `CC(C)CCNC(=O)C1Cc2c([nH]c3cc(Cl)ccc23)C2(CCN(CCc3ccccc3)CC2)N1` (stereo not given) has an Inhibition of 17%.
Compound `Cc1c(CC(=O)N(C)C2CCN(CCCCCNC(=O)/C=C/c3ccc(Cl)c(Cl)c3)CC2)sc2ccc(Cl)cc12` has an Inhibition of 93%.
`O=C(Nc1cccc(-c2csc(-c3nc4ccccc4[nH]3)c2)c1)c1cccnc1` was tested, and the Inhibition was 18%.
Work on `Cc1cc(C(=O)Nc2ccc(OCc3ccccc3)cc2)on1` yielded an Inhibition of 1%.
Work on `CCN(CC)CCN(Cc1ccc(-c2ccc(C(F)(F)F)cc2)cc1)C(=O)Cn1c(CCc2cccc(F)c2F)c(C)c(=O)c2ccccc21.O=C(O)C(O)C(O)C(=O)O` yielded an Inhibition of 61%.
`COc1ccc(NC(=O)Nc2nc(-c3ccc(Cl)c(C)c3)cs2)cc1N1CCN(C)CC1.Cl` showed an Inhibition of 9%.
Work on `C=CCc1cccc(CN2CCC(c3cc(O)nc(-c4ccccn4)n3)CC2)c1O` yielded an Inhibition of 46%.
With `COc1ccc(NC(=O)c2c(NC(=O)c3cccs3)sc3c2CCCC3)cc1` the Inhibition was 4%.
For `CN1CCN(S(=O)(=O)c2cccc(Nc3nccc(N(C)c4ccc5c(c4)nc(NC(=O)c4cccs4)n5C)n3)c2)CC1`, the Inhibition was 25%.
For `O=C(Nc1cccc(CN2CCN(Cc3ccc(O)cc3)CC2)c1)c1cccc(C(F)(F)F)c1.O=C(O)C(F)(F)F`, the Inhibition was 21%.
`Oc1ccc(Cl)cc1-c1cc(C(F)(F)F)nc(-c2ccccc2)n1` was tested, and the Inhibition was 20%.
In the case of `Nc1ncc(-c2cccc(OCc3ccccc3)c2)cc1-c1nnc2ccc(Cl)nn12`, the Inhibition is reported as 0%.
`Cc1ccccc1C(=O)NC(NC(=S)Nc1ccc([N+](=O)[O-])cc1)C(Cl)(Cl)Cl` (stereo not given) was tested, and the Inhibition was 0%.
For `O=[N+]([O-])c1cccc(S(=O)(=O)N2CCN(CC(O)COc3ccc(-c4ccccc4)cc3)CC2)c1` (stereo not given), the Inhibition was 11%.
